In PubChem BioAssay (Tox21):
Values joined by “and” are separate entries in the source; they are usually repeats but may differ in a detail not shown here. Identical values can stand only once. Results filed as inconclusive are left out. Unmarked numbers belong to inactive results. Active and inactive are the calls of the source. Calls follow the shape of the dose curve; as a rule, active = well fitted cell-killing curve with a large enough effect in the repeat runs; inconclusive = weak or mixed curves, or effect the other way; inactive = flat fitted curve, though single readings scatter.

Assay: qHTS RealTime-Glo MT Cell Viability Assay in HepG2 cells - 40 hour (AID 1224870); also: nearly all actives have a fitted effect of over 50% in size
Conditions: RealTime-Glo luminescence; series mostly up to 76.8 µM; activity change, negative = cytotoxic: at the top concentration
Summary of the method: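 Real-time viability: cells seeded at 600 per well together with NanoLuc and cell-permeant prosubstrate, compounds added after 5 h incubation. Luminescence tracked at 0, 8, 16, 24, 32 and 40 h of exposure.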
% is scaled to controls: 0 for no effect and ±100 for the full control effect; potency is read from the fitted curve at half-maximal effect.

SMILES	Potency	activity change, negative = cytotoxic
C[C@]12C=CC3=C4CCC(=O)C=C4CC[C@H]3[C@@H]1CC[C@@H]2O	inactive	
CC[N+]1(C)CCCC(OC(=O)C(O)(c2ccccc2)c2ccccc2)C1 (stereo not drawn)		0.379% [at 35.3 µM]
OCC1CO1 (stereo not drawn)	inactive	
[Cl-].[Cl-].[Hg+2]	3.89 µM (active)	
C=CCN1C[C@H](C)N([C@H](c2ccc(C(=O)N(CC)CC)cc2)c2cccc(OC)c2)C[C@H]1C		-6.06% [at 35.3 µM]
O=P(OCC(Br)CBr)(OCC(Br)CBr)OCC(Br)CBr (stereo not drawn)	inactive	
C=CCSSCC=C		0.43%
O=C(NCNC(=O)NC1C(=O)NC(=O)N1CO)NC1C(=O)NC(=O)N1CO (stereo not drawn)		0.622%
O=C(N/N=C/c1ccc([N+](=O)[O-])o1)c1cc([N+](=O)[O-])cc([N+](=O)[O-])c1O		-0.814% [at 35.3 µM]
O=[N+]([O-])O[C@H]1CO[C@H]2[C@@H]1OC[C@H]2O[N+](=O)[O-]		1.36% [at 35.3 µM]
CCSCc1ccccc1OC(=O)NC		3.21%
Nc1ccc2c(c1)Cc1ccccc1-2		-2.66%
OCCCl		-0.659%
O=C(O)C(F)(F)C(F)(F)C(F)(F)C(F)(F)C(F)(F)C(F)(F)C(F)(F)C(F)(F)F		4.65%
NCCc1cc(O)c(O)cc1O		-8.3% [at 35.3 µM]
COc1ccc(C(=O)c2c(C)n(CCN3CCOCC3)c3ccccc23)cc1		-7.1% [at 35.3 µM]
C[C@H](N)[C@H](O)c1ccc(O)c(O)c1		-2.77% [at 35.3 µM]
C[C@]12CC[C@H]3[C@@H](CCC4=CC(=O)CC[C@@H]43)[C@@H]1CC[C@@H]2OC(=O)CCc1ccccc1		1.98% [at 35.3 µM]
C=C(Cl)Cl		-0.0765%

SMILES	Potency	activity change, negative = cytotoxic
CCC1(C2=NCCN2)Cc2ccccc2O1 (stereo not drawn)		0.397% [at 35.3 µM]
CCOC(=O)c1cn2nc(OP(=S)(OCC)OCC)cc2nc1C		-6.37%
Cc1nc(N(C)C)nc(OC(=O)N(C)C)c1C		-0.0752%
CC(=O)NNc1ccccc1		-0.688%
CN(C)c1ccc(N=O)cc1	34.7 µM (active)	
C1CCNCC1		-2.83%
CC(Cc1ccccc1)NCc1ccccc1Cl (stereo not drawn)		-0.895% [at 35.3 µM]
CCCCCCCCCCCC[N+](C)(C)CCOc1ccccc1	19.5 µM (active) and 6.01 µM (active)	
C#C[C@]1(O)CC[C@H]2[C@@H]3CCC4=CC(=O)CCC4=C3C=C[C@@]21CC		-23.3% [at 35.3 µM]
c1ccc2sc(SNC3CCCCC3)nc2c1	inactive	
CCNC(=O)NC(=O)/C(C#N)=N/OC		9.22%
CC(C)(C)OOC(C)(C)CCC(C)(C)OOC(C)(C)C		0.974%
C[C@@H]1C[C@@H]([C@H](O)CC2CC(=O)NC(=O)C2)C(=O)[C@@H](C)C1	inactive	
N#CC(C#N)=Cc1ccc(O)c(O)c1		-7.73% [at 35.3 µM]
CN(C)N		0.108%
Cc1ccc(N)c(C)c1	inactive	
CCCCCCCCP(=O)(O)O		0.432%
COP(=O)(OC)OC(Br)C(Cl)(Cl)Br (stereo not drawn)	inactive	
O=[N+]([O-])/C=C/c1ccccc1	19.8 µM (active) and 13.8 µM (active)	
